Assay results as given in PubChem BioAssay (Tox21).
Records with an inconclusive call do not appear. A call without a number means that no potency is given here. Values without a mark were called inactive. The source made the active and inactive calls. Unless noted, the call rests on the fitted dose curve; in most records, active means well fitted curve in the direction sought with a large enough effect in the repeat runs; inconclusive means weak or mixed curves; inactive means no such curve, though single readings can be large; an effect the other way counts as inactive or inconclusive.

Assays:
[1] = qHTS assay to identify small molecule antagonists of the vitamin D receptor (VDR) signaling pathway - cell viability counter screen (AID 743225); further: nearly all actives have a fitted effect of over 50% in size; further: potency means the concentration at half of the fitted maximal effect
In short: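 HEK293T VDR-bla; cpd + 1a,25-(OH)2D3 3 nM final, 16 h 37C/5% CO2; B/G FRET substrate 2 h RT; then CellTiter-Glo 30 min RT, luminescence.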

[2] = qHTS assay to identify small molecule agonists of the endoplasmic reticulum stress response signaling pathway (AID 1159516; active means well fitted activation curve with a large enough effect in the signal ratio in the repeat runs, not every such curve was filed as active; the % refers to the signal ratio; further: potency means the concentration at half of the fitted maximal effect)
In short: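 Read-out is beta-lactamase cleavage of a FRET substrate (405 nm excitation; 460 and 530 nm emissions) in ESRE-bla HeLa cells after a 5 hr compound exposure at 37 C. Substrate incubation ran 2 hr at room temperature.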

[3] = qHTS assay to identify small molecule agonists of the endoplasmic reticulum stress response signaling pathway - cell viability counter screen (AID 1159517; calls by dose curve;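 further: HeLa cells carrying an ER stress response element beta-lactamase reporter; series mostly up to about 61 µM; nearly all actives have a fitted effect of over 50% in size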)
In short: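 HeLa cells carrying an ESRE-driven beta-lactamase reporter receive compound for 5 hr at 37 C. Cell viability is then gauged with CellTiter-Glo by luminescence, 30 min at room temperature.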

[4] = qHTS assay to identify small molecule antagonists of the retinoid-related orphan receptor gamma (ROR-gamma) signaling pathway - cell viability counter screen (AID 1159520); further: nearly all actives have a fitted effect of over 50% in size; further: potency means the concentration at half of the fitted maximal effect
In short: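 Cytotoxicity was read from cellular ATP (CellTiter-Glo luminescence) after 16 hr at 37 C with 1 uM doxycycline induction. The inducer was added 2 hr after compound transfer to Tet-on ROR gamma CHO cells.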

[5] = target: Nuclear receptor ROR-gamma (Homo sapiens) (UniProt P51449); test: qHTS assay to identify small molecule antagonists of the retinoid-related orphan receptor gamma (ROR-gamma) signaling pathway (AID 1159521; further: nearly all actives have a fitted effect of over 50% in size; further: potency means the concentration at half of the fitted maximal effect;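 on activity change, negative = inhibition: CHO cells with doxycycline inducible ROR-gamma driving an RORE luciferase reporter; top concentration of the series differs between compounds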)
In short: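 Cells were plated, rested 4 h at 37 C, exposed to compounds for 2 h, then given 1 uM final doxycycline hyclate to induce RORγ expression. After 16 h, ONE-Glo luminescence from the ROR response element reporter was measured.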

[6] = qHTS assay to identify small molecule agonists of the AP-1 signaling pathway - cell viability counter screen (AID 1159525; calls by dose curve; further: nearly all actives have a fitted effect of over 55% in size)
In short: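 Luminescent ATP readout (Cell Titer Glo, 30 min RT), normalised to DMSO and tetra n-octyl ammonium bromide controls. Cells were ME-180 AP-1-bla in 0.5% dialyzed FBS Opti-MEM, with a 5 h, 37 °C compound exposure.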

[7] = qHTS assay to identify small molecule agonists of the AP-1 signaling pathway (AID 1159526; calls by dose curve)
[8] = qHTS assay to identify small molecule agonists of the RXR signaling pathway - cell viability counter screen (AID 1159529); further: nearly all actives have a fitted effect of over 50% in size; further: potency means the concentration at half of the fitted maximal effect;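 on activity change, negative = cytotoxicity: HEK 293T cells carrying an RXR-alpha UAS beta-lactamase reporter; series mostly up to about 77 µM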
In short: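 Steps: seed RXR-alpha-UAS-bla HEK 293T cells in assay medium containing 2% charcoal-stripped FBS; incubate 5 hr; add compounds in DMSO; incubate 16 hr at 37 C; after the bla read, add CellTiter-Glo and read luminescence at 30 min.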

[9] = qHTS assay to identify small molecule antagonists of the retinoid acid receptor (RAR) signaling pathway - cell viability counter screen (AID 1159551); further: nearly all actives have a fitted effect of over 35% in size
In short: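 Luminescent ATP quantitation (CellTiter-Glo) gave cell viability in C3RL4 cells exposed to test chemicals for 6 h at 37 C alongside 1 uM final retinol.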

[10] = target: Retinoic acid receptor RXR-alpha (Homo sapiens) (UniProt P19793); test: qHTS assay to identify small molecule agonists of the RXR signaling pathway (AID 1159527; calls by dose curve; further: nearly all actives have a fitted effect of over 35% in size)
In short: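 Cells plated at 2,000/well, rested 5 hr at 37 C, pin-dosed with DMSO compound solutions, incubated 16 hr, then loaded with B/G FRET substrate for 2 hr at RT before dual-emission fluorescence reading.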

Retinoic acid receptor RXR-alpha (Homo sapiens), sequence (P19793 whole entry, looked up): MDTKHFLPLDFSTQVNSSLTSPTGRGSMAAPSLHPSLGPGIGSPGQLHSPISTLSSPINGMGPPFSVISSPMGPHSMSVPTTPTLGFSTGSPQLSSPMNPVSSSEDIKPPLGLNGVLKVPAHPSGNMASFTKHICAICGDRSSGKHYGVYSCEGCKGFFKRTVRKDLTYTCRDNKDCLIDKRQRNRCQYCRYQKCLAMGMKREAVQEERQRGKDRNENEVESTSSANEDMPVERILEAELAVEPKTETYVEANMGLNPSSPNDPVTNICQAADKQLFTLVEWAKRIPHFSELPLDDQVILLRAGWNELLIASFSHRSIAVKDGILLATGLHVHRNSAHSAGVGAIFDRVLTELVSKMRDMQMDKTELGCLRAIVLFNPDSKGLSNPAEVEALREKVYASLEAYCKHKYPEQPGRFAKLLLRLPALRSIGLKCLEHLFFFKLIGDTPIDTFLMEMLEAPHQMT

Structure (SMILES): CC1(C)C(=O)N(Br)C(=O)N1Br
- Potency [1]: inactive
- Potency [2]: inactive
- Potency [3]: inactive
- Potency [4]: inactive
- Potency [5]: inactive
- Potency [6]: inactive
- Potency [7]: inactive
- Potency [8]: inactive
- Potency [9]: inactive

Structure (SMILES): c1cc(OCC2CO2)cc(OCC2CO2)c1 (stereo not drawn)
- Potency [1]: inactive
- Potency [2]: inactive
- Potency [3]: inactive
- Potency [4]: inactive
- Potency [5]: 48.2 µM (active)
- Potency [6]: inactive
- Potency [8]: 48.6 µM (active)

Structure (SMILES): CN(Cc1cc(Br)cc(Br)c1N)C1CCCCC1
- Potency [1]: inactive
- Potency [2]: inactive
- Potency [3]: inactive
- Potency [4]: inactive
- Potency [5]: inactive

Structure (SMILES): CNC(=S)NN
- Potency [2]: inactive
- Potency [3]: inactive
- Potency [4]: inactive
- Potency [5]: 27.3 µM (active)
- Potency [6]: inactive
- Potency [9]: inactive

Structure (SMILES): CC(C)(C)C1=CC(=O)C=C(C(C)(C)C)C1=O
- Potency [1]: inactive
- Potency [2]: inactive
- Potency [3]: inactive
- Potency [4]: inactive
- Potency [6]: inactive
- Potency [7]: inactive
- Potency [10]: inactive
- Potency [8]: inactive
- Potency [9]: inactive

Structure (SMILES): COC(=O)CC(C)CCC=C(C)C (stereo not drawn)
- Potency [1]: inactive
- Potency [2]: inactive
- Potency [3]: inactive
- Potency [4]: inactive
- Potency [5]: inactive
- Potency [6]: inactive
- Potency [8]: inactive
- Potency [9]: inactive

Structure (SMILES): NC1(c2ccc(-c3nc4ccn5c(=O)[nH]nc5c4cc3-c3ccccc3)cc2)CCC1
- Potency [1]: 21.3 µM (active)
- Potency [2]: inactive
- Potency [3]: inactive
- Potency [4]: 29.8 µM (active)
- Potency [5]: 0.596 µM (active)
- Potency [8]: 21.3 µM (active)

Structure (SMILES): N[C@@H](CSSC[C@H](N)C(=O)O)C(=O)O
- viability change, negative = cytotoxic [1]: 6.19% [at 0.628 µM]
- activation [2]: -7.2% [at 0.628 µM]
- activity change, negative = cytotoxicity [3]: 2.61% [at 0.628 µM]
- activity, negative = cytotoxicity [4]: 0.408% [at 0.349 µM]
- activity change, negative = inhibition [5]: -16.9% [at 0.35 µM]
- viability change, negative = cytotoxic [6]: 3.93% [at 0.29 µM]
- activity change, negative = cytotoxicity [9]: -1.26% [at 0.349 µM]

Structure (SMILES): CCCN(CCc1cccs1)[C@H]1CCc2c(O)cccc2C1
- Potency [1]: inactive
- Potency [2]: inactive
- Potency [3]: inactive
- Potency [4]: inactive
- Potency [5]: inactive
- Potency [6]: inactive
- Potency [10]: inactive
- Potency [9]: inactive

Structure (SMILES): [O]=[Zr]
- Potency [1]: inactive
- Potency [2]: inactive
- Potency [3]: inactive
- Potency [4]: inactive
- Potency [6]: inactive
- Potency [7]: inactive
- Potency [10]: inactive
- Potency [8]: inactive
- Potency [9]: inactive

Structure (SMILES): CCNc1nc(NC(C)CC)nc(OC)n1 (stereo not drawn)
- Potency [1]: inactive
- Potency [2]: inactive
- Potency [3]: inactive
- Potency [4]: inactive
- Potency [6]: inactive
- Potency [7]: inactive
- Potency [10]: inactive
- Potency [8]: inactive
- Potency [9]: inactive

Structure (SMILES): C=CC(C)(CCC=C(C)C)OC(=O)/C=C/c1ccccc1 (stereo not drawn)
- Potency [2]: inactive
- Potency [3]: inactive
- Potency [4]: inactive
- Potency [5]: inactive
- Potency [6]: inactive
- Potency [9]: inactive

Structure (SMILES): c1cc2c3c(c1)ccc1cccc(c13)C2
- Potency [2]: inactive
- Potency [3]: inactive
- Potency [4]: inactive
- Potency [5]: inactive
- Potency [6]: inactive
- Potency [9]: inactive

Structure (SMILES): O=C(O)Cc1ccc(OCCNC[C@H](O)c2ccccc2)cc1
- Potency [1]: inactive
- Potency [2]: inactive
- Potency [3]: inactive
- Potency [4]: inactive
- Potency [5]: inactive
- Potency [6]: inactive
- Potency [8]: inactive
- Potency [9]: inactive

Structure (SMILES): NCCCC(O)(P(=O)(O)O)P(=O)(O)O
- Potency [1]: inactive
- Potency [2]: inactive
- Potency [3]: inactive
- Potency [4]: inactive
- Potency [6]: inactive
- Potency [7]: inactive
- Potency [10]: inactive
- Potency [8]: inactive
- Potency [9]: inactive

Structure (SMILES): O=C(c1ccccc1)c1cc(Cl)ccc1O
- Potency [1]: inactive
- Potency [2]: inactive
- Potency [3]: inactive
- Potency [4]: inactive
- Potency [5]: inactive
- Potency [10]: inactive
- Potency [9]: inactive

Structure (SMILES): CCCCNc1c(C(=O)OCC)c(C)nc2c1cnn2CC
- Potency [1]: inactive
- Potency [2]: inactive
- Potency [3]: inactive
- Potency [4]: inactive
- Potency [5]: inactive
- Potency [6]: inactive
- Potency [7]: inactive
- Potency [8]: inactive
- Potency [9]: inactive

Structure (SMILES): CCC(C)(C)c1cc(O)c(C(C)(C)CC)cc1O
- Potency [1]: inactive
- Potency [2]: 3.89 µM (active)
- Potency [3]: inactive
- Potency [4]: 24.3 µM (active)
- Potency [5]: 24.3 µM (active)
- Potency [6]: inactive
- Potency [7]: inactive
- Potency [10]: inactive
- Potency [9]: inactive

Structure (SMILES): C/C=C/C=N/NC(=O)c1ccncc1
- Potency [1]: inactive
- Potency [2]: inactive
- Potency [3]: inactive
- Potency [4]: inactive
- Potency [5]: inactive
- Potency [6]: inactive
- Potency [8]: inactive

Structure (SMILES): CCCCCCCCCCCC(=O)N(CC)CC
- Potency [1]: inactive
- Potency [2]: inactive
- Potency [3]: inactive
- Potency [4]: inactive
- Potency [5]: inactive
- Potency [6]: inactive
- Potency [8]: inactive
- Potency [9]: inactive

Structure (SMILES): CCN(CC)CCSC(=O)C(c1ccccc1)c1ccccc1
- Potency [1]: inactive
- Potency [2]: inactive
- Potency [3]: inactive
- Potency [4]: inactive
- Potency [5]: inactive
- Potency [6]: inactive
- Potency [9]: inactive

Structure (SMILES): O=C1NCCN1CCN1CCC(c2cn(-c3ccc(F)cc3)c3ccc(Cl)cc23)CC1
- Potency [1]: 16.9 µM (active)
- Potency [2]: inactive
- Potency [3]: inactive
- Potency [4]: inactive
- Potency [5]: 26.6 µM (active)
- Potency [8]: 21.3 µM (active)

Structure (SMILES): CCCCCCCC/C=C/CCCOC(C)=O
- Potency [1]: inactive
- Potency [2]: inactive
- Potency [3]: inactive
- Potency [4]: inactive
- Potency [5]: inactive
- Potency [6]: inactive
- Potency [7]: inactive
- Potency [8]: inactive
- Potency [9]: inactive

Structure (SMILES): O=C1Nc2ccc(Cl)cc2[C@@](C#CC2CC2)(C(F)(F)F)O1
- Potency [2]: inactive
- Potency [3]: inactive
- Potency [4]: 29.8 µM (active)
- Potency [5]: inactive
